# Laboratory results as given in PubChem BioAssay (EPA / NIEHS).
# Results filed as inconclusive are left out. Calls of active or inactive are those of the source. The calls were made as follows, unless noted: active = hit-call score of the fitted dose curve at least 0.9, where 1 is the maximum; inactive = score below 0.9.
# Experiments:
# [1] = CCTE_Shafer_MEA_acute_AB: CCTE's Alamar Blue Assay for Cytotoxicity in the Neural Acute Assay, Shafer Lab (AID 2284069; active = hit-call score of the fitted dose curve at least 0.9, where 1 is the maximum;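 also: active compounds lower the viability signal compared with DMSO wells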)
# How it was run: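 Resazurin reduction (CellTiter Blue, 1:6 in fresh medium) read at ex 544/em 590 nm marks viability loss relative to DMSO. Cells: primary rat cortical neuron networks on microelectrode arrays, treated after baseline recording at 13 or 15 days in vitro.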
# [2] = CCTE_Shafer_MEA_acute_LDH: CCTE's Lactate Dehydrogenase Assay for Cytotoxicity in the Neural Acute Assay, Shafer Lab (AID 2284086; active = hit-call score of the fitted dose curve at least 0.9, where 1 is the maximum;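 also: active means LDH release rises above DMSO vehicle level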)
# How it was run: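 Rat cortical neurons cultured on microelectrode arrays; baseline 40-min recording, compound added, second 40-min recording; medium then sampled for released LDH (colorimetric kit, 490 nm). DMSO = negative control.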
# [3] = TAMU_PeakParms_SingleDonor1434_Chronotropy: Texas A&M University (TAMU) 1.5-hr Human Induced Pluripotent Stem Cell (iPSC)-derived Cardiomyocytes Calcium (Ca+2) Flux Assay for Cardiotoxicity: Chronotropy (changes in peak frequency) (AID 2284217); conditions: actives raise or lower the signal
# How it was run: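 Beat rate, as mean Ca2+-flux peak frequency, was read from donor 1434 iPSC cardiomyocytes 90 min after exposure to 0.2–100 uM test chemical (0.5% DMSO). Wells that stopped beating were excluded; EC05 from bidirectional DMSO-referenced fitting.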
# [4] = tested on: DIO3 (gene 1735); test: CCTE_GLTED_hDIO3: CCTE's human Deiodinase 3 (DIO3) Inhibition Assay, Great Lakes Toxicology and Ecology Division (GLTED) Lab (AID 2284055; active = hit-call score of the fitted dose curve at least 0.9, where 1 is the maximum;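 also: potency is for inhibition seen as loss of released iodide signal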)
# How it was run: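 Absorbance from the Sandell-Kolthoff reaction reports iodide released by human DIO3 during a 3-hour incubation with chemical. Inhibition scored as signal loss against DMSO controls.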
# [5] = CCTE_Shafer_MEA_dev_per_network_spike_spike_percent: CCTE's Neural Network Formation Assay for Percent of Spikes in a Network Spike, Shafer Lab (AID 2284054)
# How it was run: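 Rat primary cortical neurons were grown on 48-well MEA plates (16 electrodes/well), exposed from plating day 0 through day 12, with treatment renewed on DIV 5 and 9. Percent of spikes within 0.05 s network-spike peaks was measured, summarised as AUC across days 5, 7, 9, 12.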
# [6] = CCTE_Shafer_MEA_dev_LDH: CCTE's Lactate Dehydrogenase Assay for Cytotoxicity in the Neural Network Formation Assay, Shafer Lab (AID 2284068; active = hit-call score of the fitted dose curve at least 0.9, where 1 is the maximum;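 also: exposure for twelve days from plating with re-dosing on DIV 5 and 9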)
# How it was run: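 Primary rat cortical neurons were cultured on PEI-coated MEA plates and exposed from plating through day 12, with compound renewed at medium changes on DIV 5 and 9. LDH activity was read spectrophotometrically; loss of signal versus DMSO indicates reduced viability.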
# [7] = CCTE_Shafer_MEA_dev_mutual_information_norm: CCTE's Neural Network Formation Assay for Mutual Information Normalization, Shafer Lab (AID 2284091);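 as to AC50: mutual information between electrodes summarised as area under curve across four recording days; potency is for a decrease in mutual information relative to DMSO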
# How it was run: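 Primary rat cortical neurons on PEI-coated 48-well MEA plates, 1.5 x 10^5 cells/well, exposed from day 0 through day 12 with re-dosing at DIV 5 and 9. Mutual information between electrodes recorded days 5, 7, 9, 12; trapezoidal AUC, loss-of-signal fit versus DMSO.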
# [8] = CCTE_Shafer_MEA_dev_correlation_coefficient_mean: CCTE's Neural Network Formation Assay for Mean Correlation Coefficient, Shafer Lab (AID 2284093);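 as to AC50: well mean pairwise spike train correlation integrated as AUC over recording days 5 to 12; potency fitted for loss of correlation relative to DMSO vehicle wells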
# How it was run: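 Primary rat cortical neurons on PEI-coated 48-well MEA plates (16 electrodes/well) were exposed from plating day 0 through DIV12, with compound renewed at DIV5 and 9. Pairwise spike correlations were averaged per well; trapezoidal AUC across DIV5, 7, 9, 12.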
# [9] = CCTE_Shafer_MEA_dev_AB: CCTE's Alamar Blue Assay for Cytotoxicity in the Neural Network Formation Assay, Shafer Lab (AID 2284083; active = hit-call score of the fitted dose curve at least 0.9, where 1 is the maximum;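 also: resazurin reduction fluorescence as viability of cultured neurons; twelve days of exposure from plating with re-dosing on DIV 5 and 9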)
# How it was run: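 Resazurin fluorescence, relative to DMSO, gauges viability after twelve days of exposure that began at plating of rat cortical neurons (1.5 x 10^5 cells/well, 48-well MEA); treatment renewed with full medium exchange on DIV 5 and 9.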
# [10] = CCTE_Mundy_HCI_Cortical_Synap_Neur_Matur_NeuriteSpotCountPerNeuriteLength: CCTE's Synaptogenesis and Neurite Maturation Assay in rat cortical cells for Neurite Spot Count per Neurite Length, Mundy Lab (AID 2284210)
# How it was run: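 Rat primary cortical cultures, AraC added at DIV 5 to suppress glia; chemical exposure from DIV 7 to DIV 12. Fixed cells stained for MAP2 and synaptophysin plus Hoechst; synaptophysin puncta per neurite length quantified by high-content imaging, relative to DMSO.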
# [11] = CCTE_Mundy_HCI_Cortical_Synap_Neur_Matur_BPCount: CCTE's Synaptogenesis and Neurite Maturation Assay in rat cortical cells for Branch Point Count, Mundy Lab (AID 2284211)
# How it was run: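 Rat primary cortical cultures, AraC added DIV 5; chemicals dosed DIV 7 through DIV 12. Fixed cells stained for MAP2, synaptophysin and Hoechst; neurite branch points counted by automated high-content imaging, fitted relative to DMSO.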
# [12] = CCTE_Mundy_HCI_Cortical_NOG_NeuriteCount: CCTE's Neurite Outgrowth Assay in rat cortical cells for Neurite Count, Mundy Lab (AID 2284212);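 also: cells fixed about two days after chemical exposure began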
# How it was run: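 Neurite number per cell from high-content imaging of betaIII-tubulin immunostaining, with Hoechst nuclear counterstain.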
# [13] = CCTE_Mundy_HCI_Cortical_NOG_NeuriteLength: CCTE's Neurite Outgrowth Assay in rat cortical cells for Neurite Length, Mundy Lab (AID 2284213);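 as to AC50: neurites imaged about 48 to 50 h after chemical exposure began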
# How it was run: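 Neurite length was read by high-content imaging of βIII-tubulin-labelled neurites in rat primary cortical cultures. Activity was fitted relative to DMSO.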
# [14] = CCTE_Mundy_HCI_Cortical_Synap_Neur_Matur_NeuriteLength: CCTE's Synaptogenesis and Neurite Maturation Assay in rat cortical cells for Neurite Length, Mundy Lab (AID 2284214)
# How it was run: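 Rat cortical neurons, AraC at DIV 5; compound + media change DIV 7, end DIV 12 (288.33 h). Fix, MAP2/synaptophysin/Hoechst immunostain, automated HCI of neurite length vs DMSO.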
# [15] = CCTE_Mundy_HCI_Cortical_Synap_Neur_Matur_NeuriteSpotCountPerNeuron: CCTE's Synaptogenesis and Neurite Maturation Assay in rat cortical cells for Neurite Spot Count per Neuron Count, Mundy Lab (AID 2284215)
# How it was run: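 Read-out: neurite-associated synaptophysin puncta per neuron, imaged by high-content analysis after MAP2, synaptophysin and Hoechst staining. Rat primary cortical cultures, dosed DIV 7 through DIV 12; DMSO served as baseline.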
# [16] = CCTE_Mundy_HCI_Cortical_Synap_Neur_Matur_SynapseCount: CCTE's Synaptogenesis and Neurite Maturation Assay in rat cortical cells for Synapse Count, Mundy Lab (AID 2284218)
# How it was run: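 Primary rat cortical culture; AraC DIV 5 to arrest glia; compound + media change DIV 7; terminated DIV 12. PFA/Hoechst fix, anti-MAP2 + anti-synaptophysin immunostain; HCI synapse count/neuron; DMSO = baseline.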
# [17] = CCTE_Mundy_HCI_hN2_NOG_NeuriteCount: CCTE's Neurite Outgrowth Assay in human hN2 cells for Neurite Count, Mundy Lab (AID 2284219; active = hit-call score of the fitted dose curve at least 0.9, where 1 is the maximum)
# How it was run: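 In this morphology assay, hNP1-derived neurons received test chemical 2 h post-plating and were fixed two days later in warm paraformaldehyde/sucrose containing Hoechst 33342. Neurites, labelled by rabbit anti-βIII-tubulin (1:800) and Alexa Fluor-488 (1:500), were counted automatically.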
# [18] = IUF_NPC1b_proliferation_BrdU_72hr: Leibniz Research Institute for Environmental Medicine (IUF) 72-hour Neural Progenitor Cell Bromodeoxyuridine (BrdU) Proliferation Assay (NPC1b) (AID 2284207)
# How it was run: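 BrdU luminescence ELISA quantified DNA synthesis over the last 16 h of a 72 h exposure, fitted against DMSO. Primary hNPC spheres from gestational week 16-19 cortex grown with EGF/FGF at 37C, pH 7.2-7.6.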
# [19] = IUF_NPC1a_proliferation_area_72hr: Leibniz Research Institute for Environmental Medicine (IUF) 72-hour Neural Progenitor Cell Proliferation Area Assay (NPC1a) (AID 2284208)
# How it was run: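 hNPC spheres (human fetal cortex, GW 16-19), one per poly-Hema U-bottom well; EGF+FGF medium; dosed day 0, no re-dosing; 72 h, 37C, 5% CO2; phase-contrast sphere area; DMSO = baseline; minus-GF = positive ctrl.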
# [20] = IUF_NPC1_viability_72hr: Viability Assessment at 72 hours in the Leibniz Research Institute for Environmental Medicine (IUF) Neural Progenitor Cell Proliferation Assay (NPC1) (AID 2284209)
# How it was run: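 hNPC spheres, 1/well, EGF+FGF medium, 37C/5% CO2; dosed day 0, 72 h, no re-dosing. Resazurin reduction (alamar blue) fluorescence; DMSO = negative control/baseline; growth-factor-free wells as positive control.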
compound,measurement,setting,value
CO[C@H]1/C=C/O[C@@]2(C)Oc3c(C)c(O)c4c(O)c(c(/C=N/N5CCN(C)CC5)c(O)c4c3C2=O)NC(=O)/C(C)=C\C=C\[C@H](C)[C@H](O)[C@@H](C)[C@@H](O)[C@@H](C)[C@H](OC(C)=O)[C@@H]1C,outcome,[1],inactive
same,outcome,[2],inactive
CCCOC(=O)c1cc(O)c(O)c(O)c1,AC50,[3],50 µM (active)
Cc1cc2c(cc1C(F)(F)F)N(C(=O)Nc1ccc(Oc3cccnc3C)nc1)CC2,outcome,[1],inactive
same,outcome,[2],inactive
O=CCCCC=O,AC50,[4],9.03 µM (active)
c1ccc2ccccc2c1,outcome,[5],inactive
same,outcome,[6],inactive
same,outcome,[7],inactive
same,outcome,[8],inactive
same,AC50,[3],9.92 µM (active)
CC/C(=C(/CC)c1ccc(O)cc1)c1ccc(O)cc1,AC50,[5],3.87 µM (active)
same,AC50,[6],19.5 µM (active)
same,outcome,[1],inactive
same,outcome,[9],inactive
same,AC50,[7],0.864 µM (active)
same,AC50,[8],5.98 µM (active)
same,outcome,[10],inactive
same,AC50,[11],8.64 µM (active)
same,AC50,[12],22.6 µM (active)
same,AC50,[13],23.7 µM (active)
same,AC50,[14],9.46 µM (active)
same,AC50,[15],14.3 µM (active)
same,outcome,[3],inactive
same,AC50,[16],15.4 µM (active)
same,AC50,[17],9.12 µM (active)
CC(O)CC(C)(C)O (stereo unspecified),outcome,[1],inactive
same,outcome,[2],inactive
CC(C)(c1cc(Br)c(O)c(Br)c1)c1cc(Br)c(O)c(Br)c1,outcome,[5],inactive
same,AC50,[4],37.8 µM (active)
same,outcome,[6],inactive
same,outcome,[1],inactive
same,outcome,[7],inactive
same,outcome,[8],inactive
same,outcome,[18],inactive
same,outcome,[19],inactive
same,outcome,[20],inactive
same,outcome,[3],inactive
C[C@]12CC[C@@H]3c4ccc(O)cc4CC[C@H]3[C@@H]1CC[C@H]2O,outcome,[1],inactive
O=C1O[C@H]([C@@H](O)CO)C(O)=C1O,outcome,[1],inactive
same,outcome,[9],inactive
same,outcome,[2],inactive
same,outcome,[7],inactive
same,outcome,[8],inactive
same,AC50,[18],0.215 µM (active)
same,outcome,[19],inactive
same,outcome,[20],inactive
same,outcome,[10],inactive
same,outcome,[11],inactive
same,outcome,[12],inactive
same,outcome,[13],inactive
same,outcome,[14],inactive
same,outcome,[15],inactive
same,outcome,[3],inactive
same,outcome,[16],inactive
NC(=O)c1nc(-c2cccc(-c3cc(F)ccc3OCC(F)(F)C(F)(F)F)c2)n[nH]1,AC50,[4],182 µM (active)
same,outcome,[1],inactive
same,outcome,[2],inactive
CCCCCCCCCCCC[N+](C)(C)C,AC50,[4],119 µM (active)
CC1=CC(=O)/C(=C(/C)O)C(=O)O1,outcome,[1],inactive
same,outcome,[2],inactive
